Assay results: PubChem BioAssay
Active and inactive are the calls of the source. Unless noted, how the calls were made is not given here.

Experiments:
[1] = system: Wnt5a (protein binding on small-molecule microarray); experiment: Wnt5a binders on small-molecule microarray, primary screen, biophysical, 635/667 nm fluorescence (AID 1142); settings: 635 nm fluorescence, higher = more signal;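 further: fluorescence read at 667 nm with signal to noise per printed feature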
[2] = cell viability in Huh7 cells, primary screen, cytotoxicity control for HCV replication inhibitor project, CellTiter-Glo luminescence, basal, 48 h (AID 1143); settings: Huh7 HCV replicon, higher = more signal, called active from +8 up or from −8 down;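 further: Huh7 hepatoma cells carrying a hepatitis C replication reporter with no stimulus; test concentration not given here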
[3] = P. aeruginosa biofilm formation inhibitors, primary screen, PAO1 strain, BacTiter-Glo luminescence, LB-PBS (AID 1144); settings: 12 h, higher = more signal
[4] = CREB reporter modulators without forskolin, primary screen, cell-based, PC12, CRE-LacZ reporter, unstimulated (AID 1145); settings: no forskolin, luminescence, 4.5 h, higher = more signal, called active from +8 up or from −8 down
[5] = CREB reporter modulators under forskolin, primary screen, cell-based, PC12, CRE-LacZ reporter, forskolin-stimulated (AID 1146); settings: luminescence, 4.5 h, higher = more signal, called active from +8 up or from −8 down;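 further: PC12 cells with 6xCRE LacZ reporter stimulated by forskolin 10 µM; beta-galactosidase reporter signal reflecting CREB driven transcription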
[6] = molecular target: Streptavidin (Streptomyces avidinii) (UniProt P22629); experiment: streptavidin binders on small-molecule microarray, primary screen, artefact control for SMM compound annotation, biophysical, 635/667 nm fluorescence (AID 1147); settings: streptavidin binding, higher = more signal;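 further: signal reflects streptavidin binding to arrayed compounds as a control protein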
[7] = small-molecule binders of probe aInhba, primary screen, biochemical, small-molecule microarray, 635/667 nm fluorescence (AID 1148); settings: higher = more signal;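 further: score merges 667nm spot fluorescence with signal-to-noise for antibody binding to printed compounds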
[8] = molecular target: Torsin-1A (Homo sapiens) (UniProt O14656); experiment: torsin A binders from cell lysate, primary screen, small-molecule microarray, wild-type, 635/667 nm (AID 1149); settings: COS7 hTOR1A-WT lysate, 635 nm fluorescence, higher = more signal
[9] = molecular target: Torsin-1A (Homo sapiens) (UniProt O14656); experiment: small-molecule binders of mutant TOR1A in lysate, primary screen, cell lysate, small-molecule microarray, COS7 lysate, 635/667 nm fluorescence (AID 1150); settings: COS7 hTOR1A mutant lysate, 635 nm fluorescence, higher = more signal;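 further: score pools 667 nm emission and signal to noise measuring lysate protein binding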
[10] = system: Sonic hedgehog protein (Shh); experiment: small-molecule binders of Shh protein, primary screen, biochemical, small-molecule microarray, 635/667 nm fluorescence (AID 1151); settings: small-molecule microarray binding, 635 nm fluorescence; higher = more signal;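 further: Shh protein binding to compounds spotted on small-molecule microarray slides; score combines spot fluorescence intensity with signal-to-noise across triplicate slides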
[11] = E. coli DRC41 culture turbidity changes, primary screen, E. coli filamentation inducer project, strain DRC41, OD650, 48 h (AID 1152);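 further: E. coli MC1000 strain DRC41 lacking acrAB efflux pump and sulA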; settings: E. coli DRC41 (acrAB sulA), higher = more signal, called active from +8 up or from −8 down
[12] = small-molecule binders of probe aLefty1, primary screen, biochemical, small-molecule microarray, 635/667 nm fluorescence (AID 1153); settings: higher = more signal;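 further: score merges spot fluorescence with signal-to-noise ratio from the scanned slide images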
[13] = PSAC antagonists in infected red cells, primary screen, cell-based, P. falciparum Indochina, OD700, 1 h (AID 1154); settings: P. falciparum Indochina infected RBC osmotic lysis, higher = more signal, called active from +8 up or from −8 down
[14] = PSAC antagonists in infected red cells, primary screen, cell-based, P. falciparum Indochina, OD700, 2 h (AID 1155);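 further: lysis reports solute entry through the parasite surface anion channel PSAC; channel blockers reduce lysis of infected cells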; settings: P. falciparum Indochina infected erythrocytes, osmotic lysis OD700; higher = more signal, called active from +8 up or from −8 down
[15] = osmotic lysis modulators in infected erythrocytes, primary screen, PSAC antagonist project, cell-based, P. falciparum Indochina, OD700, 3 h (AID 1156); settings: higher = more signal, called active from +8 up or from −8 down
[16] = PSAC antagonists in infected red cells, primary screen, cell-based, P. falciparum Indochina, OD700, 18 h (AID 1157); settings: P. falciparum Indochina infected erythrocytes, osmotic lysis OD700, 18 h; higher = more signal, called active from +8 up or from −8 down
[17] = modulators of S6 phosphorylation in cells, primary screen, cell-based, A549, cytoblot, luminescence, serum-stimulated (AID 1158); settings: A549 phospho-S6 cytoblot, 5 h, higher = more signal;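 further: serum-stimulated A549 lung adenocarcinoma cells; signal is phosphorylated S6 detected by cytoblot immunostaining with HRP secondary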
[18] = molecular target: NADPH oxidase 2 (Homo sapiens) (UniProt P04839); experiment: NOX2-dependent H2O2 signal modulators, primary screen, NOX inhibitor project, cell-based, HEK293-NOX2, PMA-stimulated, Amplex Red fluorescence (AID 1159); settings: 45 min, higher = more signal, called active from +8 up or from −8 down; further: test concentration not given here
[19] = molecular target: NADPH oxidase 4 (Homo sapiens) (UniProt Q9NPH5); experiment: NOX4-dependent H2O2 signal modulators, primary screen, NOX inhibitor project, cell-based, HEK293-NOX4, tetracycline-induced, Amplex Red fluorescence (AID 1160); settings: 45 min, higher = more signal, called active from +8 up or from −8 down
[20] = molecular target: NADPH oxidase 5 (Homo sapiens) (UniProt Q96PH1); experiment: NOX5-dependent H2O2 signal modulators, primary screen, NOX inhibitor project, cell-based, HEK293-NOX5, Amplex Red fluorescence (AID 1161); settings: HEK293-NOX5, ionomycin, 45 min, higher = more signal
NADPH oxidase 5 (Homo sapiens), sequence (Q96PH1 whole entry, looked up): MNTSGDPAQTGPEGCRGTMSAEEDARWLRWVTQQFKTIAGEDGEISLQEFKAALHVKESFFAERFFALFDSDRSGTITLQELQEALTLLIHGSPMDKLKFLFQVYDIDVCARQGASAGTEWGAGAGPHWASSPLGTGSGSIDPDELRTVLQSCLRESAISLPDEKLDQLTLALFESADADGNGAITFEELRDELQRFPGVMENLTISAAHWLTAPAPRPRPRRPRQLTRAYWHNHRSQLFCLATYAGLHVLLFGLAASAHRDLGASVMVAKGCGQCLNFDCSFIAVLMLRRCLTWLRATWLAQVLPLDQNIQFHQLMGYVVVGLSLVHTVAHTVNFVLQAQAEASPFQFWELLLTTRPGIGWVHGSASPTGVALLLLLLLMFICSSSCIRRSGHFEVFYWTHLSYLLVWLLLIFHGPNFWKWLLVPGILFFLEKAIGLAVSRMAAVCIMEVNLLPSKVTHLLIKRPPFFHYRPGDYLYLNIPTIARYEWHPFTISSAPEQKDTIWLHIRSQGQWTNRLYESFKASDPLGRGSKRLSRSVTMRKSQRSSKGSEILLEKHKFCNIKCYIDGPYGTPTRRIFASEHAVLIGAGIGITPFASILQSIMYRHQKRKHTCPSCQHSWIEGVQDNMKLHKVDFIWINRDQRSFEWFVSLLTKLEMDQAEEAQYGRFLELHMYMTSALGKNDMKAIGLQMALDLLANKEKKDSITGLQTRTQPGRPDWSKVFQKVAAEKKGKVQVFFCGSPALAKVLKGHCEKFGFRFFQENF

Torsin-1A (Homo sapiens), sequence (O14656 whole entry, looked up): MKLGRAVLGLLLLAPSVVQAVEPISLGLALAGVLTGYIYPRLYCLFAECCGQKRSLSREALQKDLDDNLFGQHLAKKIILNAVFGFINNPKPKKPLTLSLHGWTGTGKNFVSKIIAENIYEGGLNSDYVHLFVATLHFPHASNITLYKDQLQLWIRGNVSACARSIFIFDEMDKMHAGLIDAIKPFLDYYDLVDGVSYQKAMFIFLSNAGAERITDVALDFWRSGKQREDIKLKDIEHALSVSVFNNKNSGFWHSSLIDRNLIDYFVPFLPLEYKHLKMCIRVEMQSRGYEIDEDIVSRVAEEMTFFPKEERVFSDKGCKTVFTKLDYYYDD
Streptavidin (Streptomyces avidinii), sequence (P22629 whole entry, looked up): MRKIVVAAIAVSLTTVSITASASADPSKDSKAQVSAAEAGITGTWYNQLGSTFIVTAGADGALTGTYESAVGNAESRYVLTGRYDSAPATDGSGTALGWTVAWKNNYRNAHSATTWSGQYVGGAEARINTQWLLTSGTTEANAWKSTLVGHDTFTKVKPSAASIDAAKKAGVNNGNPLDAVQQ
NADPH oxidase 2 (Homo sapiens), sequence (P04839 whole entry, looked up): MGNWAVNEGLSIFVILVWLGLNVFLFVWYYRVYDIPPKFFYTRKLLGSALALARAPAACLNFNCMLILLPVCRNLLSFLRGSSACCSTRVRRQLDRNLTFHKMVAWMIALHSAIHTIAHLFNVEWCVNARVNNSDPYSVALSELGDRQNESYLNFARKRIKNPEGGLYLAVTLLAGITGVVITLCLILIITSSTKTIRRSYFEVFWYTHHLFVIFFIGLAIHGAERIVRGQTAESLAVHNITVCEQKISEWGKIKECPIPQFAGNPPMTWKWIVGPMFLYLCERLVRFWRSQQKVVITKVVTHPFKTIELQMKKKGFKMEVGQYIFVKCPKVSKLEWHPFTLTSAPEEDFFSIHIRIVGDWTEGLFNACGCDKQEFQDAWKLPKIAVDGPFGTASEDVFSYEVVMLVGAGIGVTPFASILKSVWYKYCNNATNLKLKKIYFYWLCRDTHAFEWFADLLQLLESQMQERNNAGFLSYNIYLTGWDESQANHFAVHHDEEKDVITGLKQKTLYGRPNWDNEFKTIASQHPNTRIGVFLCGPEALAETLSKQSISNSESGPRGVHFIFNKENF
NADPH oxidase 4 (Homo sapiens), sequence (Q9NPH5 whole entry, looked up): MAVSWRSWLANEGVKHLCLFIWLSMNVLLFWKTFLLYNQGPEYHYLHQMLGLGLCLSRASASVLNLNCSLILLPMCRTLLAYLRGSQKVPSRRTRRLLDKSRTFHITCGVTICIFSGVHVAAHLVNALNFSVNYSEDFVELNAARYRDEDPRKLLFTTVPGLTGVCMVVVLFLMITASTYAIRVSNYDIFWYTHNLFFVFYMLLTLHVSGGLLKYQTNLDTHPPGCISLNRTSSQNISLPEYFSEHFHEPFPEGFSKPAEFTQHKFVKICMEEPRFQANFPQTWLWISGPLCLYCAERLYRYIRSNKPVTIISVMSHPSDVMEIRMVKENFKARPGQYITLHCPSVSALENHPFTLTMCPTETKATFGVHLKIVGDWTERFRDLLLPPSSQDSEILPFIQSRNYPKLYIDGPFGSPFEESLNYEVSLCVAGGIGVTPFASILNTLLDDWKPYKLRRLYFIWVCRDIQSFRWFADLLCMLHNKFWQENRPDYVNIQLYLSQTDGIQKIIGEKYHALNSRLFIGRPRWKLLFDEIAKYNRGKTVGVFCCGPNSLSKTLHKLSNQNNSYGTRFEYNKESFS

| Compound | composite z-score [1] | z-score [2] | z-score [3] | z-score [4] | z-score [5] | composite z-score [6] | composite z-score [7] | composite z-score [8] | composite z-score [9] | composite z-score [10] | z-score [11] | composite z-score [12] | z-score [13] | z-score [14] | z-score [15] | z-score [16] | z-score [17] | z-score [18] | z-score [19] | z-score [20] |
| --- | --- | --- | --- | --- | --- | --- | --- | --- | --- | --- | --- | --- | --- | --- | --- | --- | --- | --- | --- | --- |
| NC(=O)NCC#Cc1ccc2c(c1)[C@]1(C(=O)N2)[C@H](C(=O)NC[C@H](O)c2ccccc2)[C@H]2C(=O)O[C@H](c3ccccc3)[C@H](c3ccccc3)N2[C@@H]1c1ccccc1OCCO | -0.0335 | -4.25 (inactive) | -1.09 (inactive) | -0.0246 (inactive) | -0.304 (inactive) | -0.0692 | 0.0471 | -1.05 | 0.92 | 1.82 | 2.23 (inactive) | 0.157 | 1.15 (inactive) | -0.658 (inactive) | 0.0336 (inactive) | -2.16 (inactive) | 1.5 | 0.121 (inactive) | -1.95 (inactive) | -1.81 |
| O=c1cccc(-c2ccccc2)o1 | -0.299 | 0.423 (inactive) | 1.55 (inactive) | -0.723 (inactive) | 0.137 (inactive) | -0.386 | -0.204 | 0.0936 | 0.274 | -0.379 | -0.766 (inactive) | -0.0099 | 3.18 (inactive) | 0.578 (inactive) | -0.891 (inactive) | 0.611 (inactive) | -0.548 | 0.227 (inactive) | -1.81 (inactive) | -0.322 |
| Cc1ccc(S[C@]2(C(=O)NCc3ccccc3)CC(=O)N(Cc3cc(C(F)(F)F)cc(C(F)(F)F)c3)[C@@H]2c2ccc(CO)cc2)cc1 | -0.492 | -0.0639 (inactive) | 0.315 (inactive) | 0.829 (inactive) | 1.21 (inactive) | -0.684 | -0.126 | -1.3 | -0.755 | 0.824 | -0.957 (inactive) | -0.109 | 2.21 (inactive) | 0.818 (inactive) | 0.677 (inactive) | 0.352 (inactive) | -0.466 | 0.314 (inactive) | 0.546 (inactive) | 0.832 |
| CC(C)(C)OC(=O)CC[C@@]1(C(=O)NCC(O)CO)N=C(c2ccc(OCCCO)cc2)O[C@@H]1c1ccccc1 (stereo not given in full) | 0.0271 | 0.496 (inactive) | -1.15 (inactive) | 2.06 (inactive) | -0.904 (inactive) | -0.0256 | -0.0361 | 1.07 | 1.01 | -0.887 | -0.0744 (inactive) | 0.0004 | 20.4 (active) | 2.42 (inactive) | 0.384 (inactive) | 0.519 (inactive) | 0.0391 | 0.0533 (inactive) | 0.626 (inactive) | 1.45 |
| O=C1C2C=CC(C(O)CCc3ccccc3)N(Nc3ccccc3)C2C(=O)N1c1ccccc1 (stereo not given) | 0.742 | 0.267 (inactive) | -0.857 (inactive) | 0.819 (inactive) | -0.0219 (inactive) | 2.32 | 0.372 | 0.143 | 0.82 | -0.365 | -1.7 (inactive) | 0.767 | 1.9 (inactive) | 1.32 (inactive) | 0.624 (inactive) | 1.42 (inactive) | -1.06 | -1.26 (inactive) | -5.33 (inactive) | -1.45 |
| Cn1c2c(c3ccccc31)C(=O)C1NC2C=CC1(C)C(=O)OCc1ccccc1 (stereo not given) | -0.348 | -0.171 (inactive) | 0.908 (inactive) | 1.39 (inactive) | 0.716 (inactive) | 0.298 | 0.0442 | -0.327 | 0.285 | -0.699 | -1.14 (inactive) | 0.125 | 0.395 (inactive) | 0.896 (inactive) | 0.808 (inactive) | 0.484 (inactive) | -0.495 | -0.343 (inactive) | -1.52 (inactive) | 1.31 |
| C=CCN1C(=O)[C@@]2(O[C@@H](CCO)[C@H]([Si](C)(C)c3ccc(OC)cc3)[C@H]2C)c2cc(N3C(=O)COc4ccccc43)ccc21 | 0.564 | -7.99 (inactive) | 0.798 (inactive) | 26 (active) | -4.06 (inactive) | 0.83 | -0.101 | -0.048 | -0.0358 | 0.531 | -0.37 (inactive) | 0.0012 | 24.5 (active) | 11.4 (active) | -0.122 (inactive) | 2.68 (inactive) | 0.175 | -0.548 (inactive) | -0.111 (inactive) | 0.0948 |
| C=CCC(OC(C)=O)[C@@H]1[C@@H](N(Cc2ccc(-c3ccccc3)cc2)C(=O)c2ccc(C)cc2)c2cc(OCCCO)ccc2N1C(=O)Cc1ccc(OC)cc1 (stereo not given in full) | -0.0283 | -0.536 (inactive) | 0.307 (inactive) | 0.904 (inactive) | 0.429 (inactive) | 1.36 | -0.101 | -0.691 | -0.0431 | 0.726 | 2.25 (inactive) | -0.0937 | 0.398 (inactive) | -1.46 (inactive) | -0.774 (inactive) | -1.43 (inactive) | 1.52 | -0.137 (inactive) | 1.01 (inactive) | 2.57 |
